Source: PubChem
This is one part of a sample in which hits are shown more often than they occur.
RMI-FANCM inh: inhibitors of human RMI core complex binding to FANCM MM2. FP signal (polarization) at 33 µM. actives 0.58% (n = 70,000). Fluorescence polarization, RMI core complex with F-MM2 peptide; stronger effect = lower value; in the data active = FP signal below about 40
An asterisk follows results filed as active; ! = not active in a repeat.

SMILES	RMI-FANCM inh
CCCCCCCCCCCCCO	55
CCOc1cccc2sc(Nc3nc4ccc5sc(C)nc5c4s3)nc12	86
Fc1ccc2ncc(-c3ccc(Br)s3)nc2c1	9*
COc1cccc(N2CCc3c(C)c(C#N)c4nc5ccccc5n4c32)c1	14*
O=C1NC(=Nc2ccccc2)SC1Cc1cccc([N+](=O)[O-])c1 (stereo not drawn)	-6*
Nc1ncnc(Cl)c1N	17*
C(=N/Nc1nc2ccccc2s1)/c1ccco1	61
CCOC(=O)Cn1cnc2c(oc3nc(-c4ccccc4)cc(-c4ccccc4)c32)c1=O	71
Cc1onc(-c2ccccc2Cl)c1C(=O)Nc1ccc2c(c1)OCC(C)(C)C(=O)N2	66
CC(=C\c1ccccc1)/C=C1/SC(=Nc2ccc(F)cc2)NC1=O	58
FC(F)(F)c1cccc(N2CCNC2=S)c1	63
O=S(=O)(c1cccc(Cl)c1)N1CCN(c2ccc3nnc(C4CC4)n3n2)CC1	63
O=C(CSc1nc2ccccc2o1)N1CCOCC1	72
CCOc1ccc(C(=O)Nc2sc3c(c2-c2nc4ccccc4s2)CCN(C(C)C)C3)cc1	-31*
Cc1noc(/C=C/c2cccn2S(=O)(=O)c2ccccc2Cl)c1[N+](=O)[O-]	51
CC(C)(C)c1cc(C(=O)CSc2nnc(Nc3ccccc3)n2-c2ccccc2)cc(C(C)(C)C)c1O	52
Cc1ccc(C(=O)NC(Nc2ccccn2)C(Cl)(Cl)Cl)cc1 (stereo not drawn)	65
Cc1sc2nc(SCC(=O)Nc3ccc(S(=O)(=O)NC(C)(C)C)cc3)[nH]c(=O)c2c1C	60
O=S(=O)(Nc1ccc(-c2csnn2)cc1)c1cc(C(F)(F)F)cc(C(F)(F)F)c1	60
Cc1ccc(-n2c(C)nc3ccc(NC(=O)Nc4ccc(F)c(Cl)c4)cc3c2=O)cc1	72
COc1cc(C(=O)NC(=S)Nc2ccc(S(=O)(=O)N3CCCCC3)cc2)cc(OC)c1OC	59
COc1ccc(/C=C2/C(=O)NC(=O)N(Cc3ccccc3)C2=O)cc1[N+](=O)[O-]	64
Cc1cc(C)cc(S(=O)(=O)c2cc3cc(Cl)ccc3oc2=O)c1	61
S=c1[nH]cc2ccccn12	18*
CSc1cccc(NC(=O)Cc2csc(NC(=O)c3ccco3)n2)c1	53
SMILES	RMI-FANCM inh
O=C(O)c1ncccc1Cl	59
CSc1nnc(Sc2ncc([N+](=O)[O-])s2)s1	2*
CCOC(=O)/C(C#N)=C/c1ccc(OC)s1	55
CCc1c(C)c(C#N)c2nc3ccccc3n2c1N	66
O=C(CC1NCCN(Cc2ccccc2)C1=O)N/N=C\c1cc(Cl)cc(Cl)c1O (stereo not drawn)	35*!
COC(=O)Cn1c(=NC(=O)C2COc3ccccc3O2)sc2cccc(OC)c21 (stereo not drawn)	82
CCOC(=O)N1CCN(C(=O)Cc2csc(Nc3cccc(Cl)c3)n2)CC1	66
Cc1c(-n2c(-c3ccccc3)cs/c2=N/N=C/c2ccccc2Cl)c(=O)n(-c2ccccc2)n1C	73
FC(F)(F)c1cc(N2CCCC2)cc(C(F)(F)F)c1	55
CC(C)N1CCC(CNC(=O)C23CC4CC(CC(C4)C2)C3)CC1	67
OCCN1CCN(c2cc(-c3ccccc3)nc3c(-c4ccc(Cl)cc4)cnn23)CC1	28*
COc1ccccc1Cn1c(SC)nc2c(-c3ccccc3)c[nH]c2c1=O	78
O=C(/C=C/c1ccc(Br)o1)/C=C/c1ccc(Br)o1	62
CCC(=O)Nc1nc2cc3c(cc2s1)OCCO3	73
O=C(CSc1nc(-c2ccccc2)c(-c2ccccc2)o1)N1CCCC1	64
CCSc1nnc(NC(=O)CSc2ncnc3c2cnn3-c2ccccc2)s1	55
O=[N+]([O-])c1ccc(SC2=NCCN2)c(Cl)c1	53
O=C(O)c1cccc2cccc(C(=O)O)c12	53
O=[N+]([O-])c1ccc(Sc2ccccc2)c(Cl)c1	53
N#Cc1cc([N+](=O)[O-])ccc1Sc1ccccc1	49
O=C(Nc1nc(-c2cc(Cl)sc2Cl)cs1)c1cccs1	61
COc1ccc(-c2cc(C(F)(F)F)n3nc(-c4cccs4)cc3n2)cc1OC	9*
C=CCN(CC=C)S(=O)(=O)c1ccc(N)cc1	60
O=C(Nc1nc2c(s1)Cc1ccccc1-2)c1ccc2ncsc2c1	74
Cc1nc2ccc(NC(=O)C(C)Oc3ccc4c(c3)OCO4)cc2c(=O)n1-c1ccccc1 (stereo not drawn)	64
O=C(COc1ccc(S(=O)(=O)Nc2ccccc2)cc1Cl)c1ccccc1	57
CS(=O)(=O)c1ccccc1-c1nnc(NC(=O)Cc2cccc3ccccc23)o1	54
O=C(Nc1nc(-c2ccccn2)cs1)c1ccc2ncsc2c1	84
